Records with an inconclusive call do not appear. Where a call stands in place of a potency, no number is given. Active and inactive are the calls of the source. Calls follow the shape of the dose curve; as a rule, active = well fitted inhibition curve with a large enough effect; inconclusive = small, poorly fitted or top-dose-only effect; inactive = flat fitted curve, though single readings scatter.
Tested on: Zika virus NS2B-NS3 protease
Test: Primary screen GU AMC qHTS for Zika virus inhibitors (AID 1347154); also: nearly all actives have a fitted effect of over 70% in size
Details: Zika NS2B-NS3 unlinked protease, AMC fluorogenic substrate; series mostly up to 54.1 µM
How it was run: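 Unlinked Zika NS2B hydrophilic domain/NS3 protease domain noncovalent complex (25 nM final) in 10 mM Tris-HCl pH 8.0, 0.01% Tween 20, with AMC peptide substrate. Fluorescence (ex 340, em 450 nm) change over 15 min, room temperature; percent inhibition fitted to 4-parameter Hill equation.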

| Structure (SMILES) | Potency |
| --- | --- |
| C/C=C/C(=O)N(CC)c1ccccc1C | inactive |
| CCCCCCCC(=O)OCC(O)CO (configuration not stated) | inactive |
| O=C1CC[C@@H](C(=O)O)N1 | inactive |
| Cc1ccc(S(=O)(=O)NC(=O)NC2CCCCCCC2)cc1 | inactive |
| CCc1nnc(NS(=O)(=O)c2ccc(N)cc2)s1 | inactive |
| O[C@@H]1CO[C@H]2[C@@H]1OC[C@@H]2O | inactive |
| O=c1[nH]c(=O)n([C@H]2C[C@H](O)[C@@H](CO)O2)cc1I | inactive |
| CC(=O)SC[C@@H](Cc1ccccc1)C(=O)NCC(=O)OCc1ccccc1 | inactive |
| OCc1ccc(Cl)cc1Cl | inactive |
| CC(C(=O)O)c1ccc2c(c1)Cc1cccnc1O2 (configuration not stated) | inactive |
| CC1(C)S[C@@H]2[C@H](NC(=O)C(C(=O)O)c3ccccc3)C(=O)N2[C@H]1C(=O)O (some centres not stated) | inactive |
| NS(=O)(=O)c1cc2c(cc1C(F)(F)F)NCNS2(=O)=O | inactive |
| OC[C@@H](O)[C@@H](O)[C@H](O)[C@H](O)CO | inactive |
| Cc1[nH]c(C)c(Cl)c(=O)c1Cl | inactive |
| NC(=O)NS(=O)(=O)c1ccc(N)cc1 | inactive |
| NC(N)=NS(=O)(=O)c1ccc(N)cc1 | inactive |
| C[N+](C)(C)CC[N+]1(C)Cc2c(Cl)c(Cl)c(Cl)c(Cl)c2C1 | inactive |
| C[C@]1(Cn2ccnn2)[C@H](C(=O)O)N2C(=O)C[C@H]2S1(=O)=O | inactive |
| Cc1ccc(C(C)C)c(O)c1 | inactive |
| CC(C)=CCC[C@@](C)(O)[C@H]1CC=C(C)CC1 | inactive |
| NC(=O)NC1NC(=O)NC1=O (configuration not stated) | inactive |
| C=CCOc1ccccc1OCC(O)CNC(C)C (configuration not stated) | inactive |

From PubChem BioAssay (NCATS)
